Structures are written as SMILES. Inconclusive results are not listed. Entries that show only a call come without a potency. The source made the active and inactive calls. Calls follow the shape of the dose curve; as a rule, active = well fitted cell-killing curve with a large enough effect in the repeat runs; inconclusive = weak or mixed curves, or effect the other way; inactive = flat fitted curve, though single readings scatter.
Potency is read from the fitted curve at half-maximal effect.

The nature of one experiment: cAMP Responsive Elements (CRE) small molecule antagonists, cell-based qHTS assay: qHTS cell viability counter screen (AID 2060913). Also: nearly all actives have a fitted effect of over 40% in size. The conditions noted are these: CRE-bla HEK293T viability, CellTiter-Glo luminescence, 5 h; series mostly up to 92.4 µM. The essentials:
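Cytotoxicity counter screen multiplexed with the CRE-bla antagonist read: HEK293T cells in DMEM with dialyzed FBS and 25 mM HEPES were treated 3 hrs under 0.25 uM final NKH477, then viability measured by CellTiter-Glo luminescence.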
(Quantitative high-throughput screening tests each substance at several concentrations.)
Take `Nc1ccc(N=Nc2ccc(-c3ccc(N=Nc4c(S(=O)(=O)O)cc5cc(S(=O)(=O)O)c(N=Nc6ccccc6)c(O)c5c4N)cc3)cc2)c(N)c1`: the Potency result is “inactive”.

For `C[N+](C)(C)CCOC(=O)C(O)(c1ccccc1)c1ccccc1`, the Potency entry is “inactive”.

As to `CN1C(=O)CN=C(c2ccccc2)c2cc(Cl)ccc21`, the Potency entry is “inactive”.

Turning to `CC(=O)CC(c1ccc(Cl)cc1)c1c(O)c2ccccc2oc1=O` (stereo not given), the Potency entry was “inactive”.

With `C/C=C/c1ccc2c(c1)OCO2`, the Potency result was “inactive”.

On to `Cc1cc(Cl)ccc1OC(C)C(=O)O` (stereo not given), for which the Potency entry was “inactive”.

Turning to `Cc1ccc(N=C=O)cc1N=C=O`, the Potency entry is “inactive”.

In the case of `CC(C)NC(=O)N1CC(=O)N(c2cc(Cl)cc(Cl)c2)C1=O`, the Potency result is “inactive”.

With `c1cc[n+]2c(c1)-c1cccc[n+]1CC2`, the Potency entry was “inactive”.

For `O=C1C(Cl)C(CCl)CN1c1cccc(C(F)(F)F)c1` (stereo not given), the Potency entry was “inactive”.

`Cc1ccccc1N`: the Potency result is “inactive”.

For `COc1ncc(F)c2nc(S(=O)(=O)Nc3c(F)cccc3F)nn12`, the Potency entry is “inactive”.

In the case of `N#CNC#N`, the Potency result is “inactive”.

Take `C=CC(=O)OCC(C)O` (stereo not given): the Potency entry is “inactive”.

Turning to `OCCOCCO`, the Potency entry was “inactive”.

For `O=S(=O)(c1ccc(Cl)cc1)c1cc(Cl)c(Cl)cc1Cl`, the Potency result was “inactive”.

Turning to `CN1CCC(N(Cc2ccccc2)c2ccccc2)CC1`, the Potency entry is “inactive”.

With `ClCC(Cl)CCl`, the Potency result is “inactive”.

Regarding `CCN(CC)C(=O)/C(Cl)=C(\C)OP(=O)(OC)OC`, the Potency result is “inactive”.

For the compound `CN/C(=N\[N+](=O)[O-])NCc1cnc(Cl)s1`, the Potency result was “inactive”.

For the compound `Cn1[nH]nnc1=S`, the Potency entry was “inactive”.

As for `CC(C)(O)c1cnn2c(-c3ccc(F)c(-c4c(F)cccc4C#N)c3)cnc2n1`, the Potency entry is “inactive”.

As for `CC(C)(O)C(=O)Nc1ccc([N+](=O)[O-])c(C(F)(F)F)c1`, the Potency entry is “inactive”.

With `CC1(C)[C@H](C=C(Cl)Cl)[C@@H]1C(=O)O[C@@H](C#N)c1cccc(Oc2ccccc2)c1`, the Potency result was “inactive”.

Take `COC(=O)C(Cl)C(=O)OC`: the Potency result was “inactive”.

With `Cc1ccc(O)c(C)c1`, the Potency entry is “inactive”.

Turning to `CCCCCc1cc(O)cc(O)c1`, the Potency result is “inactive”.

In the case of `CC(C)OC(=O)Cc1ccccc1`, the Potency entry was “inactive”.

Regarding `CCCCN(CCCC)SN(C)C(=O)Oc1cccc2c1OC(C)(C)C2`, the Potency result was “inactive”.

In the case of `CC1CCC(C(C)C)C(OC(=O)c2ccccc2N)C1` (stereo not given), the Potency is 47.9 µM (active).

As to `CN1[C@@H]2CC[C@H]1CC(O)C2` (stereo not given in full), the Potency entry was “inactive”.

In the case of `CCC1(c2ccccc2)C(=O)N=C(O)NC1=O` (stereo not given), the Potency result is “inactive”.

With `COc1ccc(N)cc1`, the Potency entry was “inactive”.

Consider `O=[N+]([O-])c1cc(Cl)c(Cl)c(Cl)c1`, for which the Potency entry is “inactive”.

In the case of `CC(C)CCCCCCOC(=O)c1ccccc1C(=O)OCCCCCCC(C)C`, the Potency entry was “inactive”.

Regarding `BrCCc1ccccc1`, the Potency entry is “inactive”.

Consider `C=CCC1(C(C)CC)C(=O)NC(=O)NC1=O` (stereo not given), for which the Potency entry is “inactive”.

Regarding `Cc1cc(OC(=O)N(C)C)nn1C(=O)N(C)C`, the Potency entry was “inactive”.

Consider `OCCCBr`, for which the Potency result was “inactive”.

For the compound `NC(=O)OCCCc1ccccc1`, the Potency result was “inactive”.

A further experiment in a line: cAMP Responsive Elements (CRE) small molecule agonists, cell-based qHTS assay: qHTS cell viability counter screen (AID 2060914).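 Also: viability read after 3 h of compound exposure; nearly all actives have a fitted effect of over 50% in size.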 The conditions noted are these: CRE-bla HEK293T viability, CellTiter-Glo luminescence, 5 h; series mostly up to 92.4 µM. The essentials:
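HEK 293T CRE-bla; DMEM + 10% dialyzed FBS, 25 mM HEPES; 18 h pre-incubation; compound 3 h, 37 °C/5% CO2; CellTiter-Glo added after reporter read; luminescence after 30 min RT.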
Consider `Nc1ccc(N=Nc2ccc(-c3ccc(N=Nc4c(S(=O)(=O)O)cc5cc(S(=O)(=O)O)c(N=Nc6ccccc6)c(O)c5c4N)cc3)cc2)c(N)c1`, for which the Potency entry is “inactive”.

Regarding `C[N+](C)(C)CCOC(=O)C(O)(c1ccccc1)c1ccccc1`, the Potency entry is “inactive”.

On to `CN1C(=O)CN=C(c2ccccc2)c2cc(Cl)ccc21`, for which the Potency entry is “inactive”.

`CC(=O)CC(c1ccc(Cl)cc1)c1c(O)c2ccccc2oc1=O` (stereo not given): the Potency entry is “inactive”.

With `C/C=C/c1ccc2c(c1)OCO2`, the Potency entry is “inactive”.

On to `Cc1cc(Cl)ccc1OC(C)C(=O)O` (stereo not given), for which the Potency result is “inactive”.

Take `Cc1ccc(N=C=O)cc1N=C=O`: the Potency result is “inactive”.

Consider `CC(C)NC(=O)N1CC(=O)N(c2cc(Cl)cc(Cl)c2)C1=O`, for which the Potency entry was “inactive”.

Consider `c1cc[n+]2c(c1)-c1cccc[n+]1CC2`, for which the Potency result is “inactive”.

As for `O=C1C(Cl)C(CCl)CN1c1cccc(C(F)(F)F)c1` (stereo not given), the Potency entry was “inactive”.

Turning to `Cc1ccccc1N`, the Potency entry was “inactive”.

`COc1ncc(F)c2nc(S(=O)(=O)Nc3c(F)cccc3F)nn12`: the Potency result is “inactive”.

Regarding `N#CNC#N`, the Potency entry is “inactive”.

In the case of `C=CC(=O)OCC(C)O` (stereo not given), the Potency result is “inactive”.

For the compound `OCCOCCO`, the Potency result is “inactive”.

`O=S(=O)(c1ccc(Cl)cc1)c1cc(Cl)c(Cl)cc1Cl`: the Potency result was “inactive”.

Regarding `CN1CCC(N(Cc2ccccc2)c2ccccc2)CC1`, the Potency entry is “inactive”.

Regarding `ClCC(Cl)CCl`, the Potency result is “inactive”.

With `CCN(CC)C(=O)/C(Cl)=C(\C)OP(=O)(OC)OC`, the Potency result is “inactive”.

Regarding `CN/C(=N\[N+](=O)[O-])NCc1cnc(Cl)s1`, the Potency result was “inactive”.

As for `Cn1[nH]nnc1=S`, the Potency result was “inactive”.

For the compound `CC(C)(O)c1cnn2c(-c3ccc(F)c(-c4c(F)cccc4C#N)c3)cnc2n1`, the Potency result is “inactive”.

Consider `CC(C)(O)C(=O)Nc1ccc([N+](=O)[O-])c(C(F)(F)F)c1`, for which the Potency entry is “inactive”.

For `CC1(C)[C@H](C=C(Cl)Cl)[C@@H]1C(=O)O[C@@H](C#N)c1cccc(Oc2ccccc2)c1`, the Potency result is “inactive”.

Consider `COC(=O)C(Cl)C(=O)OC`, for which the Potency result is “inactive”.

Take `Cc1ccc(O)c(C)c1`: the Potency entry was “inactive”.

With `CCCCCc1cc(O)cc(O)c1`, the Potency result was “inactive”.

Consider `CC(C)OC(=O)Cc1ccccc1`, for which the Potency entry was “inactive”.

As for `CCCCN(CCCC)SN(C)C(=O)Oc1cccc2c1OC(C)(C)C2`, the Potency entry was “inactive”.

With `CC1CCC(C(C)C)C(OC(=O)c2ccccc2N)C1` (stereo not given), the Potency was 53.7 µM (active).

Turning to `CN1[C@@H]2CC[C@H]1CC(O)C2` (stereo not given in full), the Potency entry was “inactive”.

On to `CCC1(c2ccccc2)C(=O)N=C(O)NC1=O` (stereo not given), for which the Potency result was “inactive”.

As to `COc1ccc(N)cc1`, the Potency entry was “inactive”.

As for `O=[N+]([O-])c1cc(Cl)c(Cl)c(Cl)c1`, the Potency entry was “inactive”.

As to `CC(C)CCCCCCOC(=O)c1ccccc1C(=O)OCCCCCCC(C)C`, the Potency entry is “inactive”.

As to `BrCCc1ccccc1`, the Potency result is “inactive”.

For the compound `C=CCC1(C(C)CC)C(=O)NC(=O)NC1=O` (stereo not given), the Potency entry was “inactive”.

As to `Cc1cc(OC(=O)N(C)C)nn1C(=O)N(C)C`, the Potency entry was “inactive”.

For `OCCCBr`, the Potency result was “inactive”.

Turning to `NC(=O)OCCCc1ccccc1`, the Potency entry was “inactive”.

Source of the values: PubChem BioAssay (Tox21).
